From PubChem BioAssay (NCATS) come the findings set out here.

Structures are written as SMILES. Records with an inconclusive call do not appear. Where a call stands in place of a potency, no number is given. Unmarked numbers belong to inactive results. Active and inactive are the calls of the source. Calls follow the shape of the dose curve; as a rule, active = well fitted inhibition curve with a large enough effect; inconclusive = small, poorly fitted or top-dose-only effect; inactive = flat fitted curve, though single readings scatter. Non-standard residues stand in square brackets, D forms with d. Residues, ends and D or L forms follow the SMILES beside them. *: point of attachment. Benzoyl(4-tBu) = CC(C)(C)c1ccc(C(=O)*)cc1; Lys(Et2) = CCN(CC)CCCC[C@H](N)C(=O)O
Potency is read from the fitted curve at half-maximal effect.

This assay in a line: BET inhibitor-based combinations targeting novel dependencies in MECOM-rearranged (r) AML: AML-194 cell line (AID 2202237; also: nearly all actives have a fitted effect of over 40% in size). The following applies: AML-194 (MECOM-r AML) viability, CellTiter-Glo, 48 h; series mostly up to 46 µM. The source says: Ecotropic viral insertion site 1 (EVI1) is located on chromosome 3q26.2 as part of the MECOM (MDS and EVI1 complex) locus. Under normal hematopoiesis, EVI1 is a regulator of hematopoietic stem cell maintenance and self-renewal and EVI1 levels decrease as the cells differentiate. In approximately 5-10% of de novo acute myeloid leukemia (AML) EVI1 is aberrantly expressed, including Chromosomal inv(3)(q21;q26.2) or t(3;3)(q21;q26.2) alterations (MECOM-r) that account for about 50% of AML with EVI1 overexpression 31. AMLs with high levels of EVI1 have a poor prognosis and an overall survival time averaging between 10-14 months. EVI1 overexpression confers resistance in leukemia cells, highlighting the need to develop new targeted therapies for EVI1 overexpressing AMLs.
Here, we performed an unbiased chemical drug screening by evaluating the single agent activity of a collection of 2,480 oncology-focused, approved and investigational drugs (NCATS Mechanism Interrogation Plates, MIPE v5.0) against a panel of seven AML cell lines. These included four MECOM-r cell-lines (AML-191, AML-194, UCSD-AML1 and HNT-34) and three non-MECOM-r AMLs (MV4-11, OCI-AML3 and SET-2). Exploiting the mechanistic redundancy built in the library, we identified target-level sensitivities in MECOM-r AML cells and relative activity as compared to other AML subtypes.
A collection of 2480 mechanistically annotated dugs (MIPE v5.0) was used to screen four 3q26.2 rearranged AML cell lines and three non-3q26.2 rearranged AML cell lines. This library purposely exploits redundancy by including multiple inhibitors of key onco-targets, while simultaneously encompassing mechanistic diversity, targeting more than 800 distinct mechanisms of action. Briefly, cells were seeded in 5 uL of growth media using a Multidrop Combi dispenser into 1536 well white polystyrene tissue culture treated plates (Corning) at a density of 500cells/well. For each cell-line, for each of the 2480 drugs in MIPE v5.0 library, an 11-point dose curve was generated via a 1536 pin-tool. Plates were incubated for 48 hr at standard incubator conditions, covered by a stainless steel gasketed lid to prevent evaporation. Cell viability was determined by luminescence based, Cell Titer Glo assay (Promega). In detail, 3 uL of Cell Titer Glo were added to each well and plates were incubated at room temperature for 15 min with a stainless-steel lid in place. Luminescence readings were taken using a Viewlux (PerkinElmer) with a 2 s exposure time per plate. Compound dose-response curves were normalized to DMSO and empty well controls on each plate. Quantitative drug activity data from dose-response curves was determined utilizing area Under the Curve (AUC) and Z-transformed AUC (Z-AUC, a mean-centering transformation applied to each individual cell-line screened).
On the technique in general: ATP-based viability assays read luminescence as a measure of living cells.
For the molecule `C=C1C[C@@H]2CC[C@@]34C[C@H]5O[C@H]6[C@@H](O3)[C@H]3O[C@H](CC[C@@H]3O[C@H]6[C@H]5O4)CC(=O)C[C@@H]3[C@@H](OC)[C@@H](C[C@H](O)CN)O[C@H]3C[C@H]3O[C@@H](CC[C@@H]1O2)C[C@@H](C)C3=C`, the Potency was 0.0019 µM (active). As for `COc1ccc2nc(S(=O)Cc3ncc(C)c(OC)c3C)[nH]c2c1` (stereo not given), the Potency result was “inactive”. For the molecule `CCS(=O)(=O)Nc1ccc(Oc2ccc(F)cc2F)c(-c2cn(C)c(=O)c3[nH]ccc23)c1`, the Potency was 0.0833 µM (active).

Take `CCCCC(=O)OCC(=O)[C@]1(O)Cc2c(O)c3c(c(O)c2[C@@H](O[C@H]2C[C@H](NC(=O)C(F)(F)F)[C@H](O)[C@H](C)O2)C1)C(=O)c1c(OC)cccc1C3=O`: the Potency is 2.63 µM (active). Regarding `CCCc1cc(C(=O)N[C@H](Cc2ccc(-c3cccc(OC(F)(F)F)c3)nc2)C(=O)N[C@@H]2CCNC2)sc1C`, the Potency was 14.8 µM (active). Regarding `N=C1CCCN1Cc1[nH]c(=O)[nH]c(=O)c1Cl`, the Potency entry is “inactive”.

Take `O=C(O)c1ccc(CN2CCC(CN[C@@H]3C[C@H]3c3ccccc3)CC2)cc1`: the Potency result was “inactive”. Turning to `CC1=NN(c2ccc(C(=O)O)cc2)C(=O)/C1=C/c1ccc(-c2cc(C)c(C)cc2[N+](=O)[O-])o1`, the Potency entry was “inactive”. With `CN1C(=O)[C@@H](NC(=O)c2n[nH]c(Cc3ccccc3)n2)COc2ccccc21`, the Potency result was “inactive”.

With `c1ccc2c(Cc3c[nH]c4ccccc34)c[nH]c2c1`, the Potency result is “inactive”. Turning to `CN1CCN(C(=O)[C@H]2[C@@H](C(=O)O)[C@H]3CC[C@@H]2O3)CC1`, the viability (% of control) was 96.1% [at 8.46 µM]. For the molecule `CNC(=O)[C@H]1O[C@@H](n2cnc3c(NCc4cccc(I)c4)nc(Cl)nc32)[C@H](O)[C@@H]1O`, the Potency entry was “inactive”. As for `COc1cc(C)[nH]c(=O)c1CN1CCc2c(Cl)cc([C@H](OC)C3COC3)c(Cl)c2C1=O`, the Potency entry was “inactive”. On to `O=C(NCc1ccccc1)c1csc(Nc2ccncn2)n1`, for which the Potency is 18.6 µM (active).

As to `CCOC(=O)[C@@]1(CCCCCCOc2ccc(Cl)cc2)CO1`, the Potency entry was “inactive”. In the case of `Cn1c(=O)c2c(ncn2CC2OCCO2)n(C)c1=O`, the Potency result was “inactive”. With `O=c1ncccn1[C@@H]1O[C@H](CO)[C@@H](O)[C@H]1O`, the Potency entry is “inactive”.

`CN1C/C=C/CCOc2cccc(c2)-c2ccnc(n2)Nc2cccc(c2)C1`: the Potency is 0.372 µM (active).

Turning to `O=c1c(-c2ccc(O)cc2)coc2c([C@@H]3O[C@H](CO)[C@@H](O)[C@H](O)[C@H]3O)c(O)ccc12`, the Potency result is “inactive”. `COC1CC(C(=O)c2ccc3c(N)ncc(-c4ccc(-c5cnn(C)c5)cc4)c3n2)C1` (stereo not given): the Potency was 11.8 µM (active). For `COC(C)(C)CCn1nc(Nc2c(C)cccc2C)c2cnc(Nc3ccc(OCCN4CCCC4)c(F)c3)nc21`, the Potency was 14.8 µM (active). Turning to `[2H]C([2H])(Nc1nc(-c2ccccc2C([2H])(C([2H])([2H])[2H])C([2H])([2H])[2H])ncc1C)c1ccc(-n2ccnn2)cc1`, the Potency result was “inactive”. `CCN(CC)CCCC[C@H](NC(=O)[C@H](CC(C)C)NC(=O)[C@H](C)NC(=O)[C@H](Cc1ccccc1)NC(=O)c1ccc(C(C)(C)C)cc1)C(=O)N[C@@H](CO)C(=O)OC` ({Benzoyl(4-tBu)}-FAL[Lys(Et2)]S-OMe): the Potency entry was “inactive”.

In the case of `O=C(O)CC(C(=O)O)n1c(O)c(C2=c3cc(Br)ccc3=NC2=O)sc1=S` (stereo not given), the Potency result is “inactive”. As for `Clc1cc(Cl)cc(CNc2ncncc2-c2ccc3c(c2)OCO3)c1`, the Potency is 26.3 µM (active). As to `Cn1c(-c2ccccc2C(F)(F)F)nnc1C12CCC(c3noc(C4CC(F)(F)C4)n3)(CC1)CC2`, the Potency entry was “inactive”. In the case of `O=C(NO)c1cnc(NC2(c3ccccc3)CC2)nc1`, the Potency is 8.33 µM (active). `CC(c1cc2ccccc2s1)N(O)C(N)=O` (stereo not given): the Potency entry is “inactive”. On the same count and under the same terms, with `CC(C)(C)C[C@H]1N[C@@H](C(=O)NC2CCC(O)CC2)[C@H](c2cccc(Cl)c2F)[C@@]12C(=O)Nc1cc(Cl)ccc12` (stereo not given in full) the figure was 3.32 µM (active). With `CC[C@H]1OC(=O)[C@H](C)[C@@H](O[C@H]2C[C@@](C)(OC)[C@@H](O)[C@H](C)O2)[C@H](C)[C@@H](O[C@@H]2O[C@H](C)C[C@H](N(C)C)[C@H]2O)[C@](C)(O)C[C@@H](C)CN(C)[C@H](C)[C@@H](O)[C@]1(C)O`, the Potency result is “inactive”. Still for that read-out and setting: with `Cc1nnc(C[C@@H]2C=C(c3ccc(Cl)cc3)c3ccccc3-n3c(C)nnc32)o1` the figure was 5.25 µM (active). As to `CCNCCc1ccc(CN(CC)c2cc(OC)ccc2[C@@H]2CCc3cc(O)ccc3C2)cc1`, the Potency was 8.33 µM (active). Regarding `Nc1ccn([C@@H]2O[C@H](CO)[C@@H](O)[C@H]2O)c(=O)n1`, the Potency entry was “inactive”. Take `CC(C)(C)C(=O)N1N=CC[C@H]1c1ccccc1`: the Potency entry is “inactive”. Take `O=c1cc(O)c(Cl)c[nH]1`: the Potency result was “inactive”. As to `COc1cc2c(Oc3ccc4[nH]c(C)cc4c3F)ccnc2cc1OCC1(N)CC1`, the Potency is 8.33 µM (active). For the molecule `COC(=O)Nc1nc2ccc(S(=O)c3ccccc3)cc2[nH]1` (stereo not given), the Potency was 7.42 µM (active). Consider `CC1(C)OC2=C(C(=O)c3ccccc3C2=O)[C@H](NCc2ccccc2)[C@@H]1O`, for which the Potency was 7.42 µM (active).

Consider `COc1ccc(C(=O)CC2(O)C(=O)Nc3c(Cl)ccc(Cl)c32)cc1` (stereo not given), for which the Potency was 1.86 µM (active). With `Cn1cc(CNCC2CCN(c3ncc(C(=O)NO)cn3)CC2)c2ccccc21`, the Potency was 0.332 µM (active).
